Structures are written as SMILES. Values without a mark were called inactive. A call without a number means that no potency is given here. Active and inactive are the calls of the source. The call rests on the fitted dose curve; in most records, active means well fitted activation curve with a large enough effect in the repeat runs; inconclusive means weak or mixed curves; inactive means flat fitted curve, though single readings scatter.
Potency means the concentration at half of the fitted maximal effect.

This test is described as follows: A CellTox Green Cytotoxicity Assay to monitor cytotoxicity in HepG2 cells - 0 hour (AID 1224882). Further: nearly all actives have a fitted effect of over 35% in size. Conditions: CellTox Green fluorescence; series mostly up to 76.8 µM. The text has this:
National Center for Advancing Translational Sciences [NCATS]
NIH Chemical Genomics Center [NCGC]
U.S. Environmental Protection Agency [EPA]
National Institutes of Environmental Health Sciences [NIEHS]
National Toxicology Program [NTP]
Cell-based models are critical for drug discovery. Determining the natural cytotoxic effects resulting from test compounds is an essential research activity. A CellTox Green Cytotoxicity Assay to monitor cytotoxicity in real time of continues cell culture during 40 hours of the compound treatment was used to screen Tox21 10K library compounds in HepG2 cells. CellTox Green Cytotoxicity Assay is a nonlytic, homogeneous, biofluorescent method to measure cytotoxicity in cell culture after experimental manipulation. The assay system uses a proprietary asymmetric cyanine dye that is excluded from viable cells but preferentially stains the dead cell's DNA. […] Viable cells produce no appreciable increases in fluorescence. Therefore, the fluorescence signal produced by the binding interaction with dead cell DNA is proportional to cytotoxicity.
The mixture of HepG2 cell suspension and reagents were dispensed at 600cells/6 ul/well in 1536-well tissue culture treated black solid bottom plates using a Multidrop dispenser. After the assay plates were incubated at a 37 C/5% CO2 incubator for 5 hours, 23 nL of compounds dissolved in DMSO, positive and negative controls was transferred to the assay plate by a pintool work station. The plates were incubated at 37 C for 40 hours. The fluorescence intensity were measured at 0h, 8h, 16h, 24h, 32h and 40h time points using ViewLux plate reader during compound treatment.
Regarding `COc1cc(C(=O)N2CCOCC2)cc(OC)c1OC`, the Potency entry is “inactive”. Still for that read-out and setting: the same measure for `Nc1ccn(C2CO[C@H](CO)O2)c(=O)n1` (stereo not given in full): 26.8 µM (active); for `CCCCCN(CCCCC)C(=O)C(CCC(=O)O)NC(=O)c1ccc(Cl)c(Cl)c1` (stereo not given): “inactive”; for `COc1cccc(OC)c1`: “inactive”.

On to `NCCN1CCNC1=O`, for which the Potency result is “inactive”.

For `O=C1C(CCS(=O)c2ccccc2)C(=O)N(c2ccccc2)N1c1ccccc1` (stereo not given), the Potency entry was “inactive”. For `c1ccc(SCCSc2ccccc2)cc1`, the Potency result is “inactive”.

Consider `COC[C@H](c1ccc(C(F)(F)F)cc1)N1CCN(C2(C)CCN(C(=O)c3c(C)ncnc3C)CC2)C[C@H]1C`, for which the Potency entry was “inactive”. With `COc1ccc(COC=O)cc1`, the Potency result is “inactive”. Turning to `CCC(=O)/C=C/c1ccc(OC)cc1`, the Potency result was “inactive”. Still for that read-out and setting: under `CCCc1ccc(N)cc1` stands “inactive”. Take `O=C1OC(=O)c2cc([N+](=O)[O-])ccc21`: the Potency result was “inactive”. Turning to `C=C(C)C(=O)NCCCN(C)C`, the Potency result is “inactive”. Take `Nc1ncnc2c1ncn2Cc1c(F)cccc1Cl`: the Potency result is “inactive”. On to `COc1nc(C)nc(N)n1`, for which the Potency entry is “inactive”.

Consider `C1=C\CC/C=C\CC/C=C\CC/1`, for which the Potency result was “inactive”. Still for that read-out and setting: the same measure for `C=CCSCC1Nc2cc(Cl)c(S(N)(=O)=O)cc2S(=O)(=O)N1` (stereo not given): “inactive”.

As to `NCC[C@H](O)C(=O)N[C@@H]1C[C@H](N)[C@@H](O[C@H]2O[C@H](CN)[C@@H](O)[C@H](O)[C@H]2O)[C@H](O)[C@H]1O[C@H]1O[C@H](CO)[C@@H](O)[C@H](N)[C@H]1O`, the cytotoxicity was -4.16% [at 0.29 µM].

For the compound `Cc1onc(-c2ccccc2)c1-c1ccc(S(N)(=O)=O)cc1`, the Potency result is “inactive”. The same measure, in the same setting: the same measure for `N#CCc1ccccc1[N+](=O)[O-]`: “inactive”. On the same count and under the same terms, under `CC(C)CCCC(C)NCCC(C)C` (stereo not given) stands “inactive”. The same measure, in the same setting: the same measure for `C=C(C)C(=O)OCCC(C)OC(=O)C(=C)C` (stereo not given): “inactive”; for `CC(C)COC(=O)C(C)C`: “inactive”; for `NC(CS)C(=O)O` (stereo not given): “inactive”. In the case of `C#CC(C)(O)CC(C)C` (stereo not given), the Potency result was “inactive”. The same measure, in the same setting: under `Cc1c(C)n(CCN(C)C)c2ccc(C(=O)OCCN(C)C)cc12` stands “inactive”.

For the compound `CC1=CC(C)C(C=O)C(C)C1` (stereo not given), the Potency entry was “inactive”. Same read-out and setting: the same measure for `N#CCN(CC#N)CCN(CC#N)CC#N`: “inactive”. Same read-out and setting: the same measure for `CCO[Si](CCCN=C=O)(OCC)OCC`: “inactive”; for `c1cc(CN2CCCCC2)cc(OCCCNc2nc3ccccc3s2)c1`: “inactive”. Take `COCCOC(=O)CC#N`: the Potency entry was “inactive”. With `CC(C)(O)Cc1ccccc1`, the Potency result is “inactive”.

Consider `CCCCNc1ccccc1`, for which the Potency result is “inactive”. On the same count and under the same terms, the same measure for `CC/C=C\CCCCO`: “inactive”. On to `Cn1ccc2cc3c(cc21)CCN3C(=O)Nc1cccnc1`, for which the cytotoxicity is -1.51% [at 15.8 µM].

Regarding `COC(=O)CCCCCCCCC(=O)OC`, the Potency entry is “inactive”. On to `CCCCC1CCCCC(=O)O1` (stereo not given), for which the Potency entry was “inactive”.

For `NS(=O)(=O)c1cc(C2(O)NC(=O)c3ccccc32)ccc1Cl` (stereo not given), the Potency entry was “inactive”. With `Nc1[nH]c(=O)ncc1F`, the Potency entry was “inactive”.

With `CC(C=O)Cc1ccc(C(C)C)cc1` (stereo not given), the Potency result is “inactive”.

These data come from PubChem BioAssay (Tox21).
